Measured values as given in PubChem BioAssay (NCI).
Several values for one entry are separate records, joined by “and”; a condition that tells them apart may be missing. Equal values may be shown once. This is part of a sample that, as a whole, favours compounds with a hit. Of some 83,000 tested, about 20% had one in any assay.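 Values shown are percent growth following 48 h exposure of cells in 96-well plates to a single concentration of compound; below 10 was considered active.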 Activity calls are given as the source filed them.

Columns and labels:
Test in all cases: NCI-60 one-dose screen, 48 h (100 = growth as untreated, 0 = no growth, -100 = all killed)
Conditions in all cases: 10 µM unless noted
SK-MEL-2 melanoma = system: SK-MEL-2 melanoma
EKVX NSCLC = system: EKVX NSCLC
SN12C renal = system: SN12C renal
UO-31 renal = system: UO-31 renal
TK-10 renal = system: TK-10 renal
ACHN renal = system: ACHN renal
CAKI-1 renal = system: CAKI-1 renal
A498 renal = system: A498 renal
HL-60(TB) leukemia = system: HL-60(TB) leukemia
CCRF-CEM leukemia = system: CCRF-CEM leukemia
MOLT-4 leukemia = system: MOLT-4 leukemia
SR leukemia = system: SR leukemia
RPMI-8226 leukemia = system: RPMI-8226 leukemia
OVCAR-8 ovarian = system: OVCAR-8 ovarian
OVCAR-5 ovarian = system: OVCAR-5 ovarian
OVCAR-4 ovarian = system: OVCAR-4 ovarian
SK-OV-3 ovarian = system: SK-OV-3 ovarian
IGROV1 ovarian = system: IGROV1 ovarian
OVCAR-3 ovarian = system: OVCAR-3 ovarian
HS 578T breast = system: HS 578T breast

| SMILES | growth (SK-MEL-2 melanoma) | growth (EKVX NSCLC) | growth (SN12C renal) | growth (UO-31 renal) | growth (TK-10 renal) | growth (ACHN renal) | growth (CAKI-1 renal) | growth (A498 renal) | growth (HL-60(TB) leukemia) | growth (CCRF-CEM leukemia) | growth (MOLT-4 leukemia) | growth (SR leukemia) | growth (RPMI-8226 leukemia) | growth (OVCAR-8 ovarian) | growth (OVCAR-5 ovarian) | growth (OVCAR-4 ovarian) | growth (SK-OV-3 ovarian) | growth (IGROV1 ovarian) | growth (OVCAR-3 ovarian) | growth (HS 578T breast) |
| --- | --- | --- | --- | --- | --- | --- | --- | --- | --- | --- | --- | --- | --- | --- | --- | --- | --- | --- | --- | --- |
| C[C@]12CCc3sc(Nc4ccc(O)cc4)nc3C1=CC[C@@H]1[C@@H]2CC[C@]2(C)C(=O)CC[C@@H]12 | 72.5% (inactive) | 98% (inactive) | 30.4% (inactive) | -48.8% (active) | 22.8% (inactive) | -17.3% (active) | 47.1% (inactive) | 101% (inactive) | 8.98% (active) | 8.33% (active) | 11% (inactive) | 9.6% (active) | -24.5% (active) | 35.9% (inactive) | 117% (inactive) | 57.1% (inactive) | 108% (inactive) | 13.1% (inactive) | -31.7% (active) | 53.6% (inactive) |
| COc1ccc(/C=C(/C)[N+](=O)[O-])cc1OC | 8.73% (active) and 0.617% (active) | 65.6% (inactive) and 84.6% (inactive) | -1.3% (active) and 25.2% (inactive) | -63.9% (active) and -93.1% (active) | -49.9% (active) and 70.4% (inactive) | -1.7% (active) and -73% (active) | -6.27% (active) and -71.9% (active) | 112% (inactive) and 97.9% (inactive) | -14.7% (active) and -26% (active) | 0.7% (active) and 20.8% (inactive) | 0.86% (active) and -1.19% (active) | -21.8% (active) and -5.49% (active) | -17.9% (active) and -7.74% (active) | 6.5% (active) | 91.4% (inactive) and 66.7% (inactive) | 32.7% (inactive) | 112% (inactive) and 108% (inactive) | 10.8% (inactive) and -20.9% (active) | -94.1% (active) and -99.7% (active) |  |
| CC(=O)c1cccc(S(=O)(=O)F)c1 | 91.9% (inactive) | 98.8% (inactive) | 104% (inactive) | 83% (inactive) | 115% (inactive) | 99% (inactive) | 95.9% (inactive) | 95.8% (inactive) | 103% (inactive) | 97.9% (inactive) | 112% (inactive) | 76.1% (inactive) | 101% (inactive) | 106% (inactive) | 90.5% (inactive) | 114% (inactive) | 109% (inactive) | 103% (inactive) | 117% (inactive) | 96.4% (inactive) |
| CC[C@@H](C)C(=O)O[C@H]1[C@H](O)[C@H]2[C@@H](CN3C[C@@H](C)CC[C@H]3[C@@]2(C)O)[C@@H]2C[C@]34O[C@]5(O)[C@@H](OC(=O)[C@@](C)(O)CC)CC[C@@]3(C)[C@@H]5[C@@H](OC(C)=O)[C@@H](OC(C)=O)[C@H]4[C@@]21O | 103% (inactive) | 93.7% (inactive) | 97.1% (inactive) | 82.1% (inactive) | 106% (inactive) | 101% (inactive) | 100% (inactive) | 102% (inactive) | 92.4% (inactive) | 99.9% (inactive) | 87.3% (inactive) | 100% (inactive) | 94.1% (inactive) | 94.2% (inactive) | 103% (inactive) | 95.1% (inactive) | 93.9% (inactive) | 106% (inactive) | 106% (inactive) | 97.3% (inactive) |
| C/C(=N/OC(=O)N(C)C)c1ccc(Cl)c(Cl)c1 | 111% (inactive) | 123% (inactive) | 95% (inactive) | 94.7% (inactive) | 101% (inactive) | 112% (inactive) | 102% (inactive) | 99.6% (inactive) | 112% (inactive) | 98.2% (inactive) | 86.3% (inactive) | 74.5% (inactive) | 89% (inactive) | 104% (inactive) | 100% (inactive) | 119% (inactive) | 116% (inactive) | 105% (inactive) | 113% (inactive) | 116% (inactive) |
| CC(=O)Nc1nc2c(s1)C1=CC[C@H]3[C@@H]4CC[C@H](OC(C)=O)[C@@]4(C)CC[C@@H]3[C@@]1(C)CC2 | 50.3% (inactive) | 82.9% (inactive) | 69.7% (inactive) | 72.7% (inactive) | 96.2% (inactive) | 67.7% (inactive) | 24.4% (inactive) | 62.1% (inactive) | 43.4% (inactive) | 57.7% (inactive) | 82.9% (inactive) | 21.5% (inactive) | 30.8% (inactive) | 70.8% (inactive) | 92.7% (inactive) | 69.4% (inactive) | 68.4% (inactive) | 62.5% (inactive) | 20.1% (inactive) | 39% (inactive) |
| CO[C@@H]([CH2][Hg][O]C(=O)c1ccccc1)[C@@H]([CH2][Hg][O]C(=O)c1ccccc1)OC | 105% (inactive) | 110% (inactive) | 98.2% (inactive) | 88.8% (inactive) | 128% (inactive) | 99% (inactive) | 94.3% (inactive) | 117% (inactive) | 64.9% (inactive) | -6.61% (active) | 27.4% (inactive) | 50.2% (inactive) | 92.2% (inactive) | 83.8% (inactive) | 111% (inactive) | 93.8% (inactive) | 73.2% (inactive) | 96.4% (inactive) | -92.8% (active) | 113% (inactive) |
